Measurements taken from PubChem BioAssay (EPA / NIEHS).
Where “and” joins values, the source holds several entries; their conditions need not be identical. Identical values can stand only once. Results filed as inconclusive are left out. Some structures have more than one record in an assay (separate samples or runs), and their calls can disagree. Calls of active or inactive are those of the source. Rule for the calls, unless noted: active = hit-call score of the fitted dose curve at least 0.9, where 1 is the maximum; inconclusive = response in the unintended direction; inactive = score below 0.9.

Tests used:
[1] = target: Estrogen-related receptor gamma (Homo sapiens) (UniProt P62508); experiment: ATG_ERRg_TRANS: Attagene TRANS-FACTORIAL HepG2 Assay for human Estrogen-Related Receptor gamma (ERRg) (AID 2282977); conditions: HepG2 Attagene TRANS reporter, ERRg transactivation;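 note: hits increase reporter signal over DMSO so potencies reflect activators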
Method in brief: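 Exogenous NR-Gal4 chimera activity measured as reporter transcript induction after 24 h in transiently transfected HepG2 cells. RNA reverse-transcribed, PCR-amplified, 6-FAM-labelled and resolved by capillary electrophoresis; increase over DMSO baseline.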

[2] = target: Glucocorticoid receptor (Homo sapiens) (UniProt P04150); experiment: ATG_GR_TRANS: Attagene TRANS-FACTORIAL HepG2 Assay for human Glucocorticoid Receptor (GR) (AID 2282978); conditions: HepG2 Attagene TRANS GR reporter, mRNA transcription;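 note: activators score as hits since higher reporter transcript over DMSO is fitted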
Method in brief: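 Fluorescent capillary-electrophoresis quantitation of reporter mRNA is the readout, taken 24 h after dosing human HepG2 cells carrying transiently transfected GAL4-UAS reporter units activated by chimeric NR-GAL4 fusions; activity scored as induction over DMSO.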

[3] = target: Bile acid receptor (Homo sapiens) (UniProt Q96RI1); experiment: ATG_FXR_TRANS: Attagene TRANS-FACTORIAL HepG2 Assay for Farnesoid X Receptor (FXR) (AID 2282979); conditions: HepG2 Attagene TRANS FXR-GAL4 reporter transcription;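 note: hits raise reporter mRNA above DMSO so AC50 marks FXR activation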
Method in brief: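 Chimeric FXR-GAL4 activity in transiently transfected human HepG2 liver cells is scored as induction of reporter mRNA after 24 h of dosing. Detection uses RT-PCR with fluorescent labelling and capillary electrophoresis, with DMSO serving as baseline.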

[4] = target: Oxysterols receptor LXR-alpha (Homo sapiens) (UniProt Q13133); experiment: ATG_LXRa_TRANS: Attagene TRANS-FACTORIAL HepG2 Assay for human Liver X Receptor alpha (LXRa) (AID 2282980); conditions: HepG2 Attagene TRANS reporter, LXRa transactivation
Method in brief: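 Transient HepG2 transfectants, 24 h dosing, RT-PCR/CE mRNA reporter quantitation; gain-of-signal vs DMSO.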

[5] = ATG_M_32_TRANS: Attagene TRANS-FACTORIAL HepG2 Assay for M32 Transcription Factor (Internal Marker) (AID 2282984); conditions: HepG2 Attagene TRANS M32 internal marker reporter
Method in brief: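 Internal-marker readout from a multiplexed transcription reporter panel. HepG2 cells were transfected with GAL4-UAS reporter units, treated 24 hours, and reporter transcript levels determined by fluorescence after RT-PCR and capillary separation.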

[6] = target: Nuclear receptor subfamily 4 group A member 2 (Homo sapiens) (UniProt P43354); experiment: ATG_NURR1_TRANS: Attagene TRANS-FACTORIAL HepG2 Assay for human Nuclear Receptor Related Protein 1 (NURR1) (AID 2282985); conditions: HepG2 Attagene TRANS reporter, mRNA readout
Method in brief: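 Endpoint: reporter mRNA increase relative to DMSO. HepG2 cells transfected with reporter units, treated 24 h; RNA processed by RT-PCR, labelling, HpaI digestion and capillary electrophoresis.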

[7] = target: Transcriptional activator Myb (Homo sapiens) (UniProt P10242); experiment: ATG_Myb_CIS: Attagene CIS-FACTORIAL HepG2 Assay for human Myeloblastosis (Myb) Proto-Oncogene Transcription Factor (AID 2282986; active = hit-call score of the fitted dose curve at least 0.9, where 1 is the maximum; inactive = score below 0.9); conditions: HepG2 Attagene CIS-FACTORIAL Myb reporter transcription; actives raise or lower the signal
Method in brief: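 Reporter transcript levels, quantified by fluorescent RT-PCR and capillary electrophoresis, serve as the read-out. Transfected HepG2 cells carrying cis-promoter reporter units are dosed for 24 hours, and curves are fitted bidirectionally against DMSO controls.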

[8] = target: Hepatocyte nuclear factor 4-alpha (Homo sapiens) (UniProt P41235); experiment: ATG_HNF4a_TRANS: Attagene TRANS-FACTORIAL HepG2 Assay for human Hepatocyte Nuclear Factor 4 alpha (HNF4a) (AID 2282982); conditions: HepG2 HNF4a transactivation reporter, mRNA readout
Method in brief: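 Endpoint reflects transcriptional activation of a GAL4-UAS reporter by an HNF4a-GAL4 chimera in transfected HepG2 cells, 24 h post-dosing. Fluorescence from RT-PCR products separated by capillary electrophoresis; DMSO baseline.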

[9] = ATG_M_06_TRANS: Attagene TRANS-FACTORIAL HepG2 Assay for M06 Transcription Factor (Internal Marker) (AID 2282983); conditions: HepG2 Attagene TRANS M06 internal marker reporter
Method in brief: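 Human liver HepG2 cells bearing transiently transfected chimeric NR-GAL4 reporter units were treated with chemicals for 24 h. Total RNA was reverse-transcribed, reporter sequences amplified and labelled, then quantified by capillary electrophoresis. Activity was fitted upward relative to DMSO.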

[10] = target: Oxysterols receptor LXR-beta (Homo sapiens) (UniProt P55055); experiment: ATG_LXRb_TRANS: Attagene TRANS-FACTORIAL HepG2 Assay for human Liver X Receptor beta (LXRb) (AID 2282981); conditions: HepG2 Attagene TRANS GAL4-LXRb reporter, mRNA
Method in brief: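 Multiplexed reporter assay, HepG2, 24 h dosing. Fluorescence of labelled RT-PCR products after capillary electrophoresis gives transcript level; positive fitting direction relative to DMSO.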

Chain of Bile acid receptor (Homo sapiens) (Q96RI1 whole entry, looked up, the tested form may be a part): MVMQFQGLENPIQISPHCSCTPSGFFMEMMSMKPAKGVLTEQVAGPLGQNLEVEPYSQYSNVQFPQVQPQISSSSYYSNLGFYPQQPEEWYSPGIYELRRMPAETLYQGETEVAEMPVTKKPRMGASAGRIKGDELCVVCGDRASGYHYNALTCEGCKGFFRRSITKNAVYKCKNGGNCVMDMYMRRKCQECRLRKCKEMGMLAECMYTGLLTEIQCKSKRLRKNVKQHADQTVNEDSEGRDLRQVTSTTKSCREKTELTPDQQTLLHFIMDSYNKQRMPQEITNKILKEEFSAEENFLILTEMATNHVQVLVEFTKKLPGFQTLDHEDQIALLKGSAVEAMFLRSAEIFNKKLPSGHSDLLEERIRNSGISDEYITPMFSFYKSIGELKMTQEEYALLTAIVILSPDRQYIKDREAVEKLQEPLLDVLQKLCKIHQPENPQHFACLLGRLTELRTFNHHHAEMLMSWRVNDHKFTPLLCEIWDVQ
Chain of Glucocorticoid receptor (Homo sapiens) (P04150 whole entry, looked up, the tested form may be a part): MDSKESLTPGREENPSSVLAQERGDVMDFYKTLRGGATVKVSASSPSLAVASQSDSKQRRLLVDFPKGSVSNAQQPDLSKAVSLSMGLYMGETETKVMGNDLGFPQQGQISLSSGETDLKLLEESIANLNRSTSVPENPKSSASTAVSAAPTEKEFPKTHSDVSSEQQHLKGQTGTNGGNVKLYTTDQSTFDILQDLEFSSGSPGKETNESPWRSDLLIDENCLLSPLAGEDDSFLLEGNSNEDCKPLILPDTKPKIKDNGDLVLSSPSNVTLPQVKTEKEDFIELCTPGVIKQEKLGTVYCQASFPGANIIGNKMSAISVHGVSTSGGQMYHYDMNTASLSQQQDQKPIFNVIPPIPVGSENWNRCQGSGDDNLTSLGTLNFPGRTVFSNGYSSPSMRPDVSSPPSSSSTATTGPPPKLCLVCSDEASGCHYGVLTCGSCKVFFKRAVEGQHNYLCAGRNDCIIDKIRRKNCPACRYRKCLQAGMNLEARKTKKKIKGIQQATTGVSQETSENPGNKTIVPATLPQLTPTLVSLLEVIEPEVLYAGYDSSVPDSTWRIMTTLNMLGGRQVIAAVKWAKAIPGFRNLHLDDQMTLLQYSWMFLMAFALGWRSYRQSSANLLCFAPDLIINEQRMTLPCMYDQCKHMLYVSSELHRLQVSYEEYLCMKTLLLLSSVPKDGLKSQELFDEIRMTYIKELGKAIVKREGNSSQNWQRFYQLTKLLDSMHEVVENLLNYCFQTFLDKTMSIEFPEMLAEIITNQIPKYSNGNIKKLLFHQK
Chain of Estrogen-related receptor gamma (Homo sapiens) (P62508 whole entry, looked up, the tested form may be a part): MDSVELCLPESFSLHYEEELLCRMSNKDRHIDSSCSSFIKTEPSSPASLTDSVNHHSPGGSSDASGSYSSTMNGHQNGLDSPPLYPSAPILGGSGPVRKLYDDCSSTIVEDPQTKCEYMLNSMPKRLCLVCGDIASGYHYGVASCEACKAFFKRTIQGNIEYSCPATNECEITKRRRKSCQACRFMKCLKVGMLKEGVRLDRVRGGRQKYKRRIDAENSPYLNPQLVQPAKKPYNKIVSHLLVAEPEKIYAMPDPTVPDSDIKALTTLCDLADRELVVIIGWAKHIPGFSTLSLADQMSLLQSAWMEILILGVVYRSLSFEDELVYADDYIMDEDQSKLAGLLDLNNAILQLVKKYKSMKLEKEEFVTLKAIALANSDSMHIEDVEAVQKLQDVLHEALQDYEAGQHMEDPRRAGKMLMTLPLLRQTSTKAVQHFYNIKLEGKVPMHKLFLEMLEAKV
Chain of Transcriptional activator Myb (Homo sapiens) (P10242 whole entry, looked up): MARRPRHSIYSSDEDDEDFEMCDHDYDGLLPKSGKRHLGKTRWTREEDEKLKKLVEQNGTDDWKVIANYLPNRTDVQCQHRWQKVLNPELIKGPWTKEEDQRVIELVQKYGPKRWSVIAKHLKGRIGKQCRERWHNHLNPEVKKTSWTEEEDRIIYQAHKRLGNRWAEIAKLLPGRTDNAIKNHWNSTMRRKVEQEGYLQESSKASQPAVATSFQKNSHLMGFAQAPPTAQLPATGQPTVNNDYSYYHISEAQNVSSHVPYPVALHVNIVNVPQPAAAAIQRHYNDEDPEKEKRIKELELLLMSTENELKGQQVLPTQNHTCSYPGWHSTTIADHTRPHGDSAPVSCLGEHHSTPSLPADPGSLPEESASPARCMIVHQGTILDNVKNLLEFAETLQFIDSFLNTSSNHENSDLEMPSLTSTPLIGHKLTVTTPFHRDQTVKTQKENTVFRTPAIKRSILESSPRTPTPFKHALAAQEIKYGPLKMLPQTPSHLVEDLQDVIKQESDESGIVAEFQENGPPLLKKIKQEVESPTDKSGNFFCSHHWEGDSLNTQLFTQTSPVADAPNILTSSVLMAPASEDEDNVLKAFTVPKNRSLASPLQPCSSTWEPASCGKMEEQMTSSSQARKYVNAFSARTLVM
Chain of Nuclear receptor subfamily 4 group A member 2 (Homo sapiens) (P43354 whole entry, looked up): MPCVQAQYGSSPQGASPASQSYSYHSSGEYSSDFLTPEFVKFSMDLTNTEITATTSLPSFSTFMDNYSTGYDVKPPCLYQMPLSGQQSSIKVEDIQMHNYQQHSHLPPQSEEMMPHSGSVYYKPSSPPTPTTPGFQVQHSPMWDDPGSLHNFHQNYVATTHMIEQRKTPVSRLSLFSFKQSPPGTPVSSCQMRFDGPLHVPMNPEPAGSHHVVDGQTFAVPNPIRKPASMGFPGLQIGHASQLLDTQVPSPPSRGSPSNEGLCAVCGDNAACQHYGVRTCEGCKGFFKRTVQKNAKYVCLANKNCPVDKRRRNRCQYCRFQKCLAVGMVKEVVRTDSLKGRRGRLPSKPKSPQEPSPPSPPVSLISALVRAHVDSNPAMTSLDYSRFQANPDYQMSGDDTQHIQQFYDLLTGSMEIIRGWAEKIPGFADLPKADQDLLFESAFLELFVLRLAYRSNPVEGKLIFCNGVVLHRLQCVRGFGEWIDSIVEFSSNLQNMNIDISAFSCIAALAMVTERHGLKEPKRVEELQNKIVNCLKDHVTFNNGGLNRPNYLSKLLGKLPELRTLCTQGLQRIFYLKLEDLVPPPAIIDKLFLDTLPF
Chain of Hepatocyte nuclear factor 4-alpha (Homo sapiens) (P41235 whole entry, looked up, the tested form may be a part): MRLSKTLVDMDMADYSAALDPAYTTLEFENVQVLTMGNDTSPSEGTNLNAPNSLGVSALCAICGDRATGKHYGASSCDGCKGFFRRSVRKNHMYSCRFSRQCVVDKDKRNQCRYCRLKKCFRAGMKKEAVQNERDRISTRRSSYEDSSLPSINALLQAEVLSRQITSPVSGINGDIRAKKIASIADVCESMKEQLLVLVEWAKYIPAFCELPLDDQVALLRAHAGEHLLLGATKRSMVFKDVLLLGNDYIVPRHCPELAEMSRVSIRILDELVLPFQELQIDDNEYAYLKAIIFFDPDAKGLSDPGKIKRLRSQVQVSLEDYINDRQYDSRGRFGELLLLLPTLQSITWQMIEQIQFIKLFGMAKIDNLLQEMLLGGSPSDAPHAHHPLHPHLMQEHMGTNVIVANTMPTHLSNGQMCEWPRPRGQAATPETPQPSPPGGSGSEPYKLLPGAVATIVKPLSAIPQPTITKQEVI
Chain of Oxysterols receptor LXR-alpha (Homo sapiens) (Q13133 whole entry, looked up): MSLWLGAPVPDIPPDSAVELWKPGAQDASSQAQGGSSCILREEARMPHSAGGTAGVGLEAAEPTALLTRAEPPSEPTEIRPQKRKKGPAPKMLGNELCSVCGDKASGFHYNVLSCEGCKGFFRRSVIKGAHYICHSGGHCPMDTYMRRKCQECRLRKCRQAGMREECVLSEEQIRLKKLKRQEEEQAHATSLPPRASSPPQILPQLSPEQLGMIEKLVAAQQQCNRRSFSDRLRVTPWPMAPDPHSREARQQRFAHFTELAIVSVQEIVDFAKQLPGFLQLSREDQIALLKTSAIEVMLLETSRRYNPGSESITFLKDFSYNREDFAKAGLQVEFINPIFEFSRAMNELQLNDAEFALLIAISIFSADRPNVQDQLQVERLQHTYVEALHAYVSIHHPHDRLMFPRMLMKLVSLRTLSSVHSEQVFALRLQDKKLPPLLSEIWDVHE

Row | SMILES | outcome [1] | outcome [2] | outcome [3] | outcome [4] | outcome [5] | outcome [6] | outcome [7] | outcome [8] | outcome [9] | AC50 [6] | outcome [10]
1 | FC(F)=C(F)C(F)(F)C(F)(F)C(F)(F)C(F)(F)C(F)(F)C(F)(F)F | inactive | inactive | inactive | inactive | inactive | inactive | inactive | – | – | – | –
2 | OCc1c[nH]c2ccccc12 | inactive | – | inactive | inactive | inactive | inactive | inactive | inactive | inactive | 18.8 µM (active) and 14.4 µM (active) | –
3 | NNC(=O)c1ccncc1 | inactive | inactive | – | – | inactive | – | inactive | – | inactive | – | –
4 | OCCNCCO | inactive | inactive | – | – | inactive | – | inactive | inactive | inactive | – | –
5 | CCOc1ccc2[nH]cc(C(=O)NCc3ccccc3)c(=O)c2n1 | inactive | – | – | – | inactive | inactive | inactive | inactive | inactive | – | –
6 | S=P(N1CC1)(N1CC1)N1CC1 | inactive | inactive | inactive | inactive | inactive | inactive | inactive | inactive | inactive | – | –
8 | FC(F)(F)C(F)(F)C(F)(F)C(F)(F)C(F)(F)C(F)(F)I | inactive | inactive | inactive | inactive | inactive | inactive | inactive | – | inactive | – | –
9 | Cc1nc(-c2ccccn2)ncc1C(=O)Nn1cc(C)c2cc(F)ccc21 | inactive | – | – | – | – | – | inactive | – | – | – | –
10 | OCc1ccccc1 | inactive | inactive | – | – | inactive | inactive | inactive | inactive | inactive | 14.2 µM (active) | –
11 | O=C(NO)C1(NS(=O)(=O)c2ccc(Oc3ccc(F)cc3)cc2)CCOCC1 | inactive | – | – | inactive | inactive | inactive | inactive | inactive | inactive | – | –
12 | O=c1[nH]cnc2c1ncn2[C@H]1CC[C@@H](CO)O1 | inactive | inactive | – | – | – | inactive | inactive | – | inactive | – | –
13 | C[C@@H](Oc1ccc(CNC(=O)c2cccnc2Oc2ccc3c(c2)OCO3)c(F)c1)C(=O)O | inactive | inactive | inactive | – | inactive | inactive | inactive | – | inactive | – | –
14 | O=S(=O)(O)CCC(F)(F)C(F)(F)C(F)(F)C(F)(F)C(F)(F)C(F)(F)F | inactive | inactive | inactive | inactive | inactive | inactive | inactive | inactive | inactive | – | –
15 | OCCC(F)(F)C(F)(F)C(F)(F)C(F)(F)F | inactive | inactive | inactive | inactive | inactive | inactive | inactive | inactive | inactive | – | –
16 | CC(C)c1nnc2ccc(-c3ocnc3-c3cc(F)ccc3F)cn12 | inactive | inactive | inactive | – | – | – | inactive | – | inactive | – | –
17 | C[Si](C)(C)C(F)(F)C(F)(F)C(F)(F)F | inactive | inactive | inactive | inactive | inactive | inactive | inactive | inactive | inactive | – | –
18 | CCCOc1ccc(S(=O)(=O)N2CCN(CC)CC2)cc1-c1nc2c(CC)n(Cc3ccccn3)nc2c(=O)[nH]1 | inactive | inactive | inactive | – | inactive | inactive | inactive | – | inactive | – | –
19 | FC(F)C(F)(F)COCC1CO1 (configuration not stated) | inactive | – | inactive | inactive | inactive | inactive | inactive | – | inactive | – | –
20 | OC(Cn1cncn1)(Cn1cncn1)c1ccc(F)cc1F | inactive | inactive | – | – | – | inactive | inactive | – | – | – | –
21 | CC(C)C(=O)Nc1ccc([N+](=O)[O-])c(C(F)(F)F)c1 | inactive | – | inactive | inactive | – | – | inactive | inactive | inactive | 43.5 µM (active) | –
22 | Cc1nccn1-c1ccc(Sc2cccc(C3(C(N)=O)CCOCC3)c2)cc1 | inactive | – | inactive | – | – | – | inactive | inactive | inactive | 14.3 µM (active) | –
23 | OC[C@H]1O[C@@](CO)(O[C@H]2O[C@H](CO)[C@@H](O)[C@H](O)[C@H]2O)[C@@H](O)[C@@H]1O | inactive | – | inactive | – | inactive | inactive | inactive | – | inactive | – | –
24 | FC(F)(F)COC(OCC(F)(F)F)OCC(F)(F)F | inactive | inactive | inactive | – | – | inactive | inactive | – | inactive | – | –
25 | OC(O)(C(F)C(O)(O)C(F)(F)F)C(F)(F)F | inactive | inactive | inactive | inactive | inactive | – | inactive | inactive | inactive | 31.5 µM (active) and 19.1 µM (active) | –
